Compounds without any hit were thinned out: in the full panel of roughly 83,000, 20% have a hit.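 Testing used 96-well plates and a 48-hour single-concentration exposure. Example: -40 means 40% of the starting cells died.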 Activity calls are given as the source filed them.

For this experiment, the system named is MOLT-4 leukemia. The experiment in a line: NCI-60 one-dose screen, 48 h (100 = growth as untreated, 0 = no growth, -100 = all killed). Conditions: 10 µM unless noted. How it is done: Growth inhibition of the MOLT-4 human tumor cell line is measured as a screen for anti-cancer activity. Cells are grown in 96 well plates and exposed to the test compound for 48 hours. Compounds are tested at a single concentration, which is 10^-5 M for most compounds. The reported endpoint is percent growth (GI% or GIPRCNT), where numbers from 0 - 100% represent growth inhibition, and numbers from -100% - 0 represent cell death. For example, a value of 40 represents 60% growth inhibition. A value of 0 means no net growth occurred over the course of the experiment. A value of -40 indicates 40% of cells at the beginning of the experiment died by the end of the experiment. A value of -100 means all cells are dead at the end of the experiment.
NCI-60 Human Tumor Cell Lines Screen was performed using the standard one-dose NCI protocol, which is described in more detail at https://dtp.cancer.gov/discovery_development/nci-60/default.htm.
Compounds with GIPRCNT values below 10 were considered active. Activity score was based on GIPRCNT using the following formula: […]
Score is 0 for GIPRCNT values of 100 or above, 50 for GIPRCNT values of 0, and 100 for GIPRCNT values of -100.
Consider `O=C1NC(=C(Cl)Cl)/C(=N\S(=O)(=O)NCc2ccccc2)N1`, for which the growth was 85.5% (inactive).

For the compound `COC1=CC(c2ccc[nH]2)=N/C1=C\c1[nH]c(C)c(C(=O)OC(C)C)c1C`, the growth was -5.6% (active).

On to `CC(=O)O[C@H]1CC2CCC3C(CC[C@@]4(C)C3C[C@H]([N+]3(C)CCCCC3)[C@@H]4OC(C)=O)[C@@]2(C)C[C@@H]1N1CCCCC1` (stereo not given in full), for which the growth was 98.9% (inactive).

On to `COc1ccc(-c2cc(-c3cccnc3)nc3sc4c(=O)[nH]c(-c5ccc(Cl)cc5)nc4c23)cc1OC`, for which the growth is 37.6% (inactive).

For the compound `CCOC(=O)c1cc(C(=O)c2cc(OC)c(OC)c(OC)c2)n2ncccc12`, the growth was 18.5% (inactive).

Turning to `NC(=O)CSc1oc(-c2ccccc2)nc1S(=O)(=O)c1ccc(Br)cc1`, the growth was 89.2% (inactive).

Turning to `CC(=O)N1N=C(c2ccc(Nc3nc(Nc4ccccc4)nc(Nc4ccccc4)n3)cc2)CC1c1ccccc1` (stereo not given), the growth was 75.1% (inactive).

Take `CCCCCCCCCCCCCCCCCCOc1ccccc1CC(=O)OCC[N+](C)(C)C`: the growth is -7.37% (active).

For `CCN(CC)CCn1c2ccc(O)cc2c2sc3cc(O)ccc3c(=O)c21`, the growth is 9.25% (active).

As to `COc1cccc(/C=C2\COc3ccc(O)c(O)c3C2=O)c1`, the growth was 2.08% (active).

As for `c1ccc([P+](c2ccccc2)(c2ccccc2)c2ccc3c4ccc([P+](c5ccccc5)(c5ccccc5)c5ccccc5)c5cccc(c6cccc2c63)c54)cc1`, the growth is 23.2% (inactive).

Consider `O=C(/C=C/c1cccs1)Nc1ncc(Cc2ccccc2F)s1`, for which the growth was 26% (inactive).

As for `COc1ccc(/C=C/C(=O)c2cc3c(N)c(C(=O)Nc4cccc5ccccc45)sc3nc2C)cc1`, the growth was 100% (inactive).

Regarding `NC(=O)c1cccc(-n2ccc3cc(NC(=O)c4ccc(N5CCOCC5)c(C(F)(F)F)c4)ccc32)n1`, the growth was 52.5% (inactive).

For `CC/C=C\C[C@H](O)C/C=C1/C(=O)C=C[C@@H]1C/C=C\CCCC(=O)N(C)C`, the growth is 6.69% (active).

As for `Cc1nc2sc(C(=O)Nc3cccc4ccccc34)c(N)c2cc1C(O)c1ccccc1` (stereo not given), the growth was 6.27% (active).

For the compound `CCc1ccc(CCCC(=O)O)cc1`, the growth is 98.8% (inactive).

As to `O=C(Nc1nc(-c2ccc(Cl)cc2)nc2c1sc(=S)n2-c1ccccc1)C(F)(F)F`, the growth was 82.6% (inactive).

As to `CSc1nc2ccccc2cc1/C=C1/C=C(c2ccccc2)NC1=O`, the growth is 36.3% (inactive).

Take `CCC(C)(C)C(=O)O[C@H]1C[C@@H](C)C=C2C=C[C@H](C)[C@H](CC[C@@H]3CC(SCCN)CC(=O)O3)[C@H]21` (stereo not given in full): the growth is 77.7% (inactive).

Take `COc1cc2c(c(OC)c1OC)CCC(c1cccc(NC(=O)c3ccc(Br)cc3)c1)O2` (stereo not given): the growth was 41.1% (inactive).

For the compound `COC(CC(F)F)c1cn(S(=O)(=O)c2ccc(C)cc2)c2ccccc12` (stereo not given), the growth was 22.3% (inactive).

With `CC(C)c1ccc(-n2c(=S)[nH]c3sc4cc(O)ccc4c3c2=O)cc1`, the growth is 98% (inactive).

In the case of `CSc1nc2ncc([N+](=O)[O-])c(=O)n2[nH]1`, the growth is 129% (inactive).

As for `CCOC(=O)C/C(=N\Nc1cc(=O)[nH]c2ccc(Br)cc12)C(=O)OCC`, the growth was -15.7% (active).

Regarding `O=C1Nc2ccc(C(=O)O)cc2/C1=N/c1nnc(Sc2ccccc2)s1`, the growth was 105% (inactive).

As for `CC(=O)Oc1ccc(/C(=C(\C)c2ccc(Cl)cc2)c2ccc(OCCN3CCCCC3)cc2)cc1`, the growth is -8.3% (active).

Turning to `O=C(/C=C/c1cccc(Cl)c1)c1cccc(OCCCOc2cccc(C(=O)/C=C/c3cccc(Cl)c3)c2)c1`, the growth is 96.9% (inactive).

Take `O=C(Nc1nc2ccc(C(=O)N3CCN(/C=C/c4ccccc4)CC3)cc2s1)c1ccc(NCCc2ccccc2)c([N+](=O)[O-])c1`: the growth was 27.4% (inactive).

`CCN(CC)c1ccc(\C=N/N=C(N)/C(N)=N\N=C/c2ccc(N(CC)CC)cc2)cc1`: the growth is 95.8% (inactive).

Turning to `COc1ccc(OC)c(-c2nc(SCC(=O)c3ccc(C#N)cc3)[nH]c(=O)c2C#N)c1`, the growth was 103% (inactive).

As to `N#Cc1c(-c2ccccc2)cc(-c2ccccc2)n(CCCC(=O)Nc2ccccc2N)c1=O`, the growth was 47.4% (inactive).

Regarding `COc1cccc(CNc2ccc3ncnc(Nc4ccc(F)c(Cl)c4)c3c2)c1`, the growth was 69.9% (inactive).

`COc1ccc(/C=N\Nc2nc(SCCC(C)C)nc(-c3ccc(OC)cc3)c2C#N)cc1`: the growth is 65.1% (inactive).

As for `Oc1c(I)cc(I)cc1CNCc1ccccn1`, the growth was 16.2% (inactive).

Turning to `COc1ccc(NC(=O)c2sc3nc(C)c(C(=O)/C=C/c4ccccc4)cc3c2N)cc1`, the growth is 27.6% (inactive).

With `COc1ccccc1NC(=O)N=Nc1c(O)[nH]c2ccccc12`, the growth was 93.4% (inactive).

On to `O=C(CSC(=S)n1cnnc1)NC(=O)c1ccccc1`, for which the growth is 102% (inactive).

As for `Cc1cc(=O)n(C(=O)Nc2ccccc2Cl)c2cc(O)ccc12`, the growth is 110% (inactive).

For `Nc1c(C(=O)Nc2ccncc2)sc2nc3c(cc12)C(O)CCC3` (stereo not given), the growth was 98% (inactive).
